Experimental data published in PubChem BioAssay (NCATS).
Records with an inconclusive call do not appear. Where a call stands in place of a potency, no number is given. The source made the active and inactive calls. Calls come from the whole dose curve; as a rule, active = well fitted cell-killing curve with a large enough effect; inconclusive = small, poorly fitted or top-dose-only effect, or effect the other way; inactive = no such curve, though single readings can be large or run the other way.

Experiments:
[1] = Viability qHTS for spleen associated tyrosine kinase inhibitor (SYKi) naive MV4-11 cells (AID 1963823); note: nearly all actives have a fitted effect of over 40% in size
In short: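 SYKi-naive MV4-11 AML cells, 500 per well, were exposed to library compounds for 72 hr at 37 C, 5% CO2. Viability was then read by CellTiter-Glo luminescence after 10 min at room temperature.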

[2] = Viability qHTS for spleen associated tyrosine kinase inhibitor (SYKi) drug resistant MV4-11 cells (AID 1963824); note: nearly all actives have a fitted effect of over 35% in size
In short: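 SYK-inhibitor-resistant MV4-11 AML cells were seeded at 500 per well onto compound and cultured 72 hours (37 °C, 5% CO2). CellTiter-Glo was then added, and after 10 min at room temperature, luminescence gave viability.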
Potency is the fitted concentration of half-maximal effect.

| SMILES | Potency [1] | Potency [2] |
| --- | --- | --- |
| COc1ccc(-c2ccc3c(N4CCOCC4)nc(N4CC(C)OC(C)C4)nc3n2)cc1CO (centres undefined) | 291 nM (active) | 1030 nM (active) |
| CCOC(=O)c1cc(C#N)c(N2CCC(C(=O)NS(=O)(=O)Cc3ccccc3)CC2)nc1C | inactive | inactive |
| CC1=CC(=O)CC(C)(C)C1/C=C/C(C)O[C@@H]1O[C@H](CO)[C@@H](O)[C@H](O)[C@H]1O[C@@H]1OC[C@](O)(CO)[C@H]1O (some centres undefined) | inactive | inactive |
| OCC1OC(Oc2cc(O)cc(/C=C/c3ccc(OC4OC(CO)C(O)C(O)C4O)cc3O)c2)C(O)C(O)C1O (centres undefined) | inactive | inactive |
| CC(NC(=O)CC(=O)O)c1nc2ccccc2c(=O)[nH]1 (centres undefined) | inactive | inactive |
| CCN=C1N[C@@H]2[C@@H](O)[C@H](O)[C@@H](CO)O[C@@H]2S1 | inactive | inactive |
| COc1ccc(CC2NCCc3c2[nH]c2ccc(C)cc32)cc1OC (centres undefined) | 9200 nM (active) | 7310 nM (active) |
| C[C@@H]1CN(CCCn2c3ccccc3c3ccccc32)C[C@H](C)N1 | 23700 nM (active) | 26600 nM (active) |
| CC1NC(=O)CNC(=O)C(C(C)C)NC(=O)C2CCCN2C(=O)C(C(C)C)NC(=O)C(Cc2c[nH]c3ccccc23)NC1=O (centres undefined) | inactive | inactive |
| c1nc(NCC2CCOC2)c2cc(-c3ccc4c(c3)OCO4)ccc2n1 (centres undefined) | 20600 nM (active) | 18400 nM (active) |
| CC(=O)N[C@H](Cc1ccc2ccccc2c1)C(=O)N[C@H](Cc1ccc(Cl)cc1)C(=O)N[C@H](Cc1cccnc1)C(=O)N[C@@H](CO)C(=O)N[C@@H](Cc1ccc(O)cc1)C(=O)N[C@H](CCCNC(N)=O)C(=O)N[C@@H](CC(C)C)C(=O)N[C@@H](CCCN=C(N)N)C(=O)N1CCC[C@H]1C(=O)N[C@H](C)C(N)=O | inactive | inactive |
| O=C(OC[C@H]1O[C@@H](Oc2ccccc2CO)[C@H](O)[C@@H](O)[C@@H]1O)c1ccccc1 | inactive | inactive |
| C=C1/C(=C/C=C2\CCC[C@]3(C)[C@@H]([C@H](C)/C=C/[C@H](O)C4CC4)CC[C@@H]23)C[C@@H](O)C[C@@H]1O | 32.6 nM (active) | 731 nM (active) |
| Cn1ncc(Cl)c1-c1cc(C(=O)N[C@H](CN)Cc2ccc(F)c(F)c2)oc1Cl | 2590 nM (active) | 8200 nM (active) |
| COc1cc(/C=C/C(=O)O[C@H]2[C@H](O)[C@@H](CO)O[C@@]2(CO)O[C@H]2O[C@H](CO)[C@@H](O)[C@H](O)[C@H]2O)cc(OC)c1O | inactive | inactive |
| CC1CCC23COC(=O)C2=CC(O)CC3C1(C)CCc1ccoc1 (centres undefined) | inactive | inactive |
| COC(=O)N/N=C/c1c[n+]([O-])c2ccccc2[n+]1[O-] | inactive | inactive |
| Cn1cc(-c2cnn3c(N)c(Br)c(C4CCCNC4)nc23)cn1 (centres undefined) | 291 nM (active) | 461 nM (active) |
| C=C1C(=O)OC2/C=C(\CO)CC/C=C(\C=O)CC(OC(=O)CC(C)C)C12 (centres undefined) | 2270 nM (active) | 2020 nM (active) |
| CS(=O)(=O)c1ccc([C@@H](CC2CCCC2)C(=O)Nc2nccs2)cc1 | 8330 nM (active) | 7420 nM (active) |
| COc1ccc(/C=C/C(=O)O[C@H]2[C@H](O[C@H]3[C@@H]4C=CO[C@@H](O[C@@H]5O[C@H](CO)[C@@H](O)[C@H](O)[C@H]5O)[C@@H]4[C@@]4(CO)O[C@@H]34)O[C@@H](C)[C@H](O)[C@H]2OC(C)=O)cc1 | inactive | inactive |
| C=C(C(=O)O)C1CCC2(C)CCCC(C)(O)C2C1 (centres undefined) | inactive | inactive |
| CC1OC(=O)C[C@@H]2C(C(=O)O)=CO[C@@H](O[C@H]3O[C@H](CO)[C@@H](O)[C@H](O)[C@H]3O)[C@H]12 (some centres undefined) | inactive | inactive |
| C[C@@H]1[C@H](O)[C@@H]2OC(=O)C3=C2[C@H](CCC3)[C@@]12C[C@@H](c1ccoc1)OC2=O | inactive | inactive |
| CC1(CO)CCCC2(C)C1C(OC(=O)c1ccccc1)C=C1C(=O)OCC12O (centres undefined) | 1800 nM (active) | 1610 nM (active) |
| COc1cc(O)cc(C)c1C(=O)O[C@H]1[C@@H](O)[C@@H](n2ccc(=O)[nH]c2=O)O[C@@H]1CO | inactive | inactive |
| CC1(C)CC[C@]2(C(=O)O[C@@H]3O[C@H](CO)[C@@H](O)[C@H](O)[C@H]3O)CC[C@]3(C)C(=CCC4[C@@]5(C)C[C@@H](O)[C@H](O)[C@](C)(C(=O)O)C5CC[C@]43C)C2C1O (some centres undefined) | inactive | inactive |
